# Reference: the supplement of paper PMC8975748
# Structures can show the parent of a compound that is named as a salt.
# Test system: Saccharomyces cerevisiae BY4741 SeMeCo community
# Experiment: z-score of subpopulation abundance vs DMSO median, subpopulation auxotrophic for LM; higher = larger share of this subpopulation than in DMSO controls
# Conditions: 10 µM; 24 h; SM minimal medium; subpopulation (auxotrophy): LM
# Protocol: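 Fluorescent four-plasmid SeMeCo (self-establishing metabolically cooperating S. cerevisiae BY4741 community; plasmids pH-mRuby2, pL-mWasabi, pU-eCFP, pM-TagRFP657) was grown 24 h in minimal SM medium with each Selleck FDA-approved drug at 10 µM in 384-well plates. Cells were fixed and imaged by high-content confocal microscopy. For each auxotrophic subpopulation (and the prototroph), a z-score gives the deviation from the DMSO vehicle-control population median.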
row,Structure (SMILES),z-score of subpopulation abundance
1,CC1=C(C(=O)OC(C)C)C(c2cccc([N+](=O)[O-])c2)C(C(=O)OC2CN(C(c3ccccc3)c3ccccc3)C2)=C(N)N1 (stereo not given) [Azelnidipine],-0.63
2,COc1ccc2c3c1O[C@H]1C[C@@H](O)C=C[C@@]31CCN(C)C2 [Galanthamine],0.45
3,COc1ccc(Cc2cnc(N)nc2N)cc1OC [Diaveridine],-0.01
4,CC(C)[N+](C)(CCOC(=O)C1c2ccccc2Oc2ccccc21)C(C)C [Propantheline bromide],-0.04
5,COc1cc(O)c(C(=O)Nc2nc(C(=O)NCCN(C(C)C)C(C)C)cs2)cc1OC [Acotiamide],1.66
6,CCN1CCN(C(=O)N[C@@H](C(=O)N[C@@H]2C(=O)N3C(C(=O)O)=C(CSc4nnnn4C)CS[C@H]23)c2ccc(O)cc2)C(=O)C1=O [Cefoperazone],1.36
7,CC(C)c1c(C(=O)Nc2ccccc2)c(-c2ccccc2)c(-c2ccc(F)cc2)n1CC[C@@H](O)C[C@@H](O)CC(=O)O [Atorvastatin Calcium],2.22
8,COc1ccnc(C[S+]([O-])c2nc3cc(-n4cccc4)ccc3[nH]2)c1C (stereo not given) [Ilaprazole],0.85
9,C[C@H]1[C@H](NC(=O)/C(=N\OC(C)(C)C(=O)O)c2csc(N)n2)C(=O)N1S(=O)(=O)O [Aztreonam],0.99
10,CN1CCN(CC(=O)N2c3ccccc3C(=O)Nc3cccnc32)CC1 [Pirenzepine dihydrochloride],-0.32
11,CN(Cc1ccc(C(C)(C)C)cc1)Cc1cccc2ccccc12 [Butenafine HCl],-0.39
12,OCc1ccccc1O[C@@H]1O[C@H](CO)[C@@H](O)[C@H](O)[C@H]1O [Salicin],0.72
13,c1ccc(-c2ccc(C(c3ccccc3)n3ccnc3)cc2)cc1 (stereo not given) [Bifonazole],0.64
14,Nc1nnc(-c2cccc(Cl)c2Cl)c(N)n1 [Lamotrigine],1.83
15,C#C[C@]1(O)CC[C@H]2[C@@H]3CCC4=CC(=O)CC[C@@H]4[C@H]3CC[C@@]21CC [Levonorgestrel],-0.89
16,CC(=O)OCC(CCn1cnc2cnc(N)nc21)COC(C)=O [Famciclovir],-0.17
17,C[C@@H](O)[C@H]1C(=O)N2C(C(=O)O)=C(S[C@@H]3CN[C@H](C(=O)Nc4cccc(C(=O)O)c4)C3)[C@H](C)[C@H]12 [Ertapenem sodium],-0.04
18,Nc1ccc2cc3ccc(N)cc3nc2c1 [Proflavine Hemisulfate],-5.03
19,CCOc1cc(N)c([N+](=O)[O-])cc1C(=O)NC1CCN(CC2CC=CCC2)CC1 (stereo not given) [Cinitapride Hydrogen Tartrate],0.4
20,CC[C@H]1OC(=O)[C@H](C)[C@@H](O[C@H]2C[C@@](C)(OC)[C@@H](O)[C@H](C)O2)[C@H](C)[C@@H](O[C@@H]2O[C@H](C)C[C@H](N(C)C)[C@H]2O)[C@](C)(O)C[C@@H](C)[C@@H]2N[C@@H](COCCOC)O[C@H]([C@H]2C)[C@]1(C)O [Dirithromycin],0.49

row,Structure (SMILES),z-score of subpopulation abundance
1,O=c1ccc2ccc(OCCCCN3CCN(c4cccc5sccc45)CC3)cc2[nH]1 [Brexpiprazole],0.35
2,Cc1cc(=O)n(-c2ccccc2)n1C [Antipyrine],-0.72
3,CN1C2CCC1CC(OC(=O)C(O)c1ccccc1)C2 (stereo not given) [Homatropine Bromide],-0.11
4,CC1(C)S[C@@H]2[C@H](NC(=O)C(C(=O)O)c3ccccc3)C(=O)N2[C@H]1C(=O)O (stereo not given in full) [Carbenicillin disodium],-0.02
5,C[C@@H](O)[C@H]1C(=O)N2C(C(=O)O)=C(S[C@@H]3CN[C@H](C(=O)N(C)C)C3)[C@H](C)[C@H]12 [Meropenem Trihydrate],0.14
6,CN(C)CCCC1(c2ccc(F)cc2)OCc2cc(C#N)ccc21 (stereo not given) [Citalopram HBr],-0.05
7,Cc1c[nH]c(=O)[nH]c1=O [Thymine],-0.22
8,COc1cccc2c1C(=O)c1c(O)c3c(c(O)c1C2=O)CC(O)(C(=O)CO)CC3OC1CC(N)C(O)C(C)O1 (stereo not given) [Doxorubicin (Adriamycin) HCl],-0.36
9,NC(=O)c1ncn([C@@H]2O[C@H](CO)[C@@H](O)[C@H]2O)n1 [Ribavirin],-0.41
10,NNc1nncc2ccccc12 [Hydralazine HCl],-0.56
11,Clc1ccc(C(Cn2ccnc2)OCc2c(Cl)cccc2Cl)c(Cl)c1 (stereo not given) [Isoconazole nitrate],-1.59
12,C=CCN1CCCC1CNC(=O)c1cc2nn[nH]c2cc1OC (stereo not given) [Alizapride HCl],-0.39
13,CC1(C)S[C@@H]2[C@H](NC(=O)[C@H](NC(=O)N3CCN(S(C)(=O)=O)C3=O)c3ccccc3)C(=O)N2[C@H]1C(=O)O [Mezlocillin Sodium],-0.38
14,Nc1nc(N)nc(-c2cc(Cl)ccc2Cl)n1 [Irsogladine],0.16
15,CCOc1ccc2ccccc2c1C(=O)N[C@@H]1C(=O)N2[C@@H]1SC(C)(C)[C@@H]2C(=O)O [Nafcillin Sodium],0.39
16,CCOC(=O)CCC(=O)O[C@H]1[C@H](O[C@@H]2[C@@H](C)[C@H](O[C@H]3C[C@@](C)(OC)[C@@H](O)[C@H](C)O3)[C@@H](C)C(=O)O[C@H](CC)[C@@](C)(O)[C@H](O)[C@@H](C)C(=O)[C@H](C)C[C@@]2(C)O)O[C@H](C)C[C@@H]1N(C)C [Erythromycin Ethylsuccinate],3.22
17,CCc1c(C)[nH]c2c1C(=O)C(CN1CCOCC1)CC2 (stereo not given) [Molindone hydrochloride],-0.16
18,CC(C)(C)C(=O)OCOC(=O)[C@@H]1N2C(=O)[C@@H](/N=C/N3CCCCCC3)[C@H]2SC1(C)C [Pivmecillinam hydrochloride],-0.18
19,N#Cc1ccc2[nH]cc(CCCCN3CCN(c4ccc5oc(C(N)=O)cc5c4)CC3)c2c1 [Vilazodone],0.35
20,C[N+]1(C)[C@@H]2CC[C@H]1C[C@@H](OC(=O)C(O)c1ccccc1)C2 (stereo not given in full) [Homatropine Methylbromide],-1
